# PubChem BioAssay (NCATS)
# Records with an inconclusive call do not appear. Where a call stands in place of a potency, no number is given. Calls of active or inactive are those of the source. Calls come from the whole dose curve; as a rule, active = well fitted curve in the direction sought with a large enough effect; inconclusive = small, poorly fitted or top-dose-only effect, or another doubt; inactive = no such curve, though single readings can be large; an effect the other way counts as inactive or inconclusive.
# Molecular target: Luciferin 4-monooxygenase (Photinus pyralis) (UniProt P08659)
# Assay: Primary firefly luciferase (FLuc) qHTS assay for identification of artifact compounds. (AID 1845220); note: nearly all actives have a fitted effect of over 60% in size
# Settings: purified firefly luciferase, luminescence, 5 min; series mostly up to 54.1 µM
# Procedure, shortened: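 In this counter-screen for luciferase artifacts, test compounds met substrate (10 uM each luciferin and ATP) before 10 nM enzyme started the reaction. Light output was measured 5 min later.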
row,Compound,Potency
1,CC(C)OC(=O)C1=CN(C(=O)c2ccc(F)c(F)c2)CC(C)(C)c2c1[nH]c1ccccc21,inactive
2,COc1cccc2cc(-c3nc(C4CCC(C(=O)O)CC4)n4ncnc(N)c34)[nH]c12 (stereo unspecified),inactive
3,CC[C@@H](C)[C@H](NC(=O)[C@H](CC1CCCCC1)NC(=O)c1ccno1)C(=O)N1CCC2(CCc3ccccc32)CC1,inactive
4,CN(C)c1ccc(C2Nc3ccc4ccccc4c3C3=C2C(=O)CC(C)(C)C3)cc1Br (stereo unspecified),inactive
5,COc1cc(F)c(F)c(Nc2ccc(I)cc2F)c1NS(=O)(=O)C1(C[C@H](O)CO)CC1,inactive
6,CN(C(=O)c1ccc(F)cc1C(F)(F)F)C1CCN(c2nnc(-c3ccnn3C)c3ccccc23)CC1,inactive

# Test system: Nanoluciferase (engineered Oplophorus gracilirostris luciferase)
# Assay: Primary Nanoluciferase (NLuc) qHTS assay for identification of artifact compounds. (AID 1845222);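 note: NLuc secreted into diluted conditioned medium of S16 cells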
# Settings: NLuc-conditioned medium, Nano-Glo luminescence, 5 min; series mostly up to 54.1 µM
# Procedure, shortened: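 Using secreted nanoluciferase in S16 culture medium (0.22 um filtered, 1:55 dilution), compounds were preincubated 15 min at RT. Signal was generated with Nano-Glo reagent (1:100) over 5 min.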
row,Compound,outcome
1,CS(=O)(=O)c1ccc(C(=O)Nc2ccc(Cl)c(-c3ccccn3)c2)c(Cl)c1,inactive
2,Cc1cc(Nc2nc(N[C@@H](C)c3ncc(F)cn3)ncc2Cl)n[nH]1,inactive
3,O=C(NOC[C@H](O)CO)c1ccc(F)c(F)c1Nc1ccc(I)cc1F,inactive
4,CC1(C)CNc2cc(NC(=O)c3cccnc3NCc3ccncc3)ccc21,inactive
5,O=c1[nH]c(-c2ccc(C(F)(F)F)cc2)nc2c1CSCC2,inactive
6,CNC(=O)c1ccccc1Sc1ccc2c(/C=C/c3ccccn3)n[nH]c2c1,inactive
7,C[C@@H]1CN(Cc2ccc(F)cc2)[C@@H](C)CN1C(=O)c1cc2c(C(=O)C(=O)N(C)C)cn(C)c2cc1Cl,inactive
8,CC1(C)Cc2c(-c3ccccc3)c(-c3ccc(Cl)cc3)c(CC(=O)O)n2C1,inactive
9,CC(C)(N)C(=O)N[C@H](COCc1ccccc1)C(=O)N1CCC2(CC1)CN(S(C)(=O)=O)c1ccccc12,inactive
10,Clc1ccc(Nc2nnc(Cc3ccncc3)c3ccccc23)cc1,inactive
11,CCOc1ccn(-c2ccc(F)cc2)c(=O)c1C(=O)Nc1ccc(Oc2ccnc(N)c2Cl)c(F)c1,inactive
12,COc1c(Cl)cc2c([nH]c3cnccc32)c1NC(=O)c1cccnc1C,inactive
13,CCCS(=O)(=O)Nc1ccc(F)c(C(=O)c2c[nH]c3ncc(Cl)cc23)c1F,inactive
14,C[C@H](NC(=O)Cc1cc(F)cc(F)c1)C(=O)N[C@@H]1C(=O)N(C)c2ccccc2-c2ccccc21,inactive
15,CC(C)OC(=O)C1=CN(C(=O)c2ccc(F)c(F)c2)CC(C)(C)c2c1[nH]c1ccccc21,inactive
16,COc1cccc2cc(-c3nc(C4CCC(C(=O)O)CC4)n4ncnc(N)c34)[nH]c12 (stereo unspecified),inactive
17,CC[C@@H](C)[C@H](NC(=O)[C@H](CC1CCCCC1)NC(=O)c1ccno1)C(=O)N1CCC2(CCc3ccccc32)CC1,inactive
18,CN(C)c1ccc(C2Nc3ccc4ccccc4c3C3=C2C(=O)CC(C)(C)C3)cc1Br (stereo unspecified),inactive
19,COc1cc(F)c(F)c(Nc2ccc(I)cc2F)c1NS(=O)(=O)C1(C[C@H](O)CO)CC1,inactive
20,CN(C(=O)c1ccc(F)cc1C(F)(F)F)C1CCN(c2nnc(-c3ccnn3C)c3ccccc23)CC1,inactive

# Test system: not listed separately
# Assay: Primary redox qHTS assay for identification of artifact compounds. (AID 1845223)
# Settings: Amplex Red/HRP redox cycling with DTT, fluorescence; series mostly up to 53.8 µM
# Procedure, shortened: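 Amplex Red (25 uM) and HRP (250 mU/mL) in HBSS, with compounds for 15 min, then 250 uM DTT for 30 min, room temperature, dark. Fluorescence 525/598 nm read; normalized to DMSO and 10 uM DA3003; Hill fit.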
row,Compound,outcome
1,CS(=O)(=O)c1ccc(C(=O)Nc2ccc(Cl)c(-c3ccccn3)c2)c(Cl)c1,inactive
2,Cc1cc(Nc2nc(N[C@@H](C)c3ncc(F)cn3)ncc2Cl)n[nH]1,inactive
3,O=C(NOC[C@H](O)CO)c1ccc(F)c(F)c1Nc1ccc(I)cc1F,inactive
4,CC1(C)CNc2cc(NC(=O)c3cccnc3NCc3ccncc3)ccc21,inactive
5,Cc1ccnc(NS(=O)(=O)c2ccc(NC(=O)Nc3ccc(S(=O)(=O)Nc4nccc(C)n4)cc3)cc2)n1,inactive
6,O=c1[nH]c(-c2ccc(C(F)(F)F)cc2)nc2c1CSCC2,inactive
7,CNC(=O)c1ccccc1Sc1ccc2c(/C=C/c3ccccn3)n[nH]c2c1,inactive
8,C[C@@H]1CN(Cc2ccc(F)cc2)[C@@H](C)CN1C(=O)c1cc2c(C(=O)C(=O)N(C)C)cn(C)c2cc1Cl,inactive
9,CC(C)(N)C(=O)N[C@H](COCc1ccccc1)C(=O)N1CCC2(CC1)CN(S(C)(=O)=O)c1ccccc12,inactive
10,Clc1ccc(Nc2nnc(Cc3ccncc3)c3ccccc23)cc1,inactive
11,COc1cc(Oc2ccnc3cc(OC)c(OC)cc23)ccc1NC(=O)NC(C)c1nccs1 (stereo unspecified),inactive
12,CCOc1ccn(-c2ccc(F)cc2)c(=O)c1C(=O)Nc1ccc(Oc2ccnc(N)c2Cl)c(F)c1,inactive
13,COc1c(Cl)cc2c([nH]c3cnccc32)c1NC(=O)c1cccnc1C,inactive
14,CCCS(=O)(=O)Nc1ccc(F)c(C(=O)c2c[nH]c3ncc(Cl)cc23)c1F,inactive
15,C[C@H](NC(=O)Cc1cc(F)cc(F)c1)C(=O)N[C@@H]1C(=O)N(C)c2ccccc2-c2ccccc21,inactive
16,CC(C)OC(=O)C1=CN(C(=O)c2ccc(F)c(F)c2)CC(C)(C)c2c1[nH]c1ccccc21,inactive
17,CC[C@@H](C)[C@H](NC(=O)[C@H](CC1CCCCC1)NC(=O)c1ccno1)C(=O)N1CCC2(CCc3ccccc32)CC1,inactive
18,CN(C)c1ccc(C2Nc3ccc4ccccc4c3C3=C2C(=O)CC(C)(C)C3)cc1Br (stereo unspecified),inactive
19,COc1cc(F)c(F)c(Nc2ccc(I)cc2F)c1NS(=O)(=O)C1(C[C@H](O)CO)CC1,inactive
20,CN(C(=O)c1ccc(F)cc1C(F)(F)F)C1CCN(c2nnc(-c3ccnn3C)c3ccccc23)CC1,inactive
